High-throughput results: PubChem BioAssay, National Center for Advancing Translational Sciences (NCATS)
Shown are actives, neighbours in structure and some others; about 6.2% of the full set was active somewhere.
ATXN viability = cell viability loss in ATXN counter-screen. S2 cells (HEK-293 line with an ATXN2-luciferase reporter) viability, CellTiter-Fluor protease fluorescence, 24 h. actives 0.49% (n = 400,000). Potency, µM (highest dose often 56.7 µM), usual class: cytotoxic. AID 651635; note: nearly all actives have a fitted effect of over 40% in size
HT1080-NT tox = kills 2HG-producing HT-1080-NT fibrosarcoma cells; HT-1080-NT fibrosarcoma viability, CellTiter-Glo ATP luminescence, 48 h; Potency, µM (series often up to 46.1 µM), hits mostly cytotoxic; actives 1.6% (n = 360,000);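 note: NT is the 2HG producing partner of a matched IDH1 knockdown line; nearly all actives have a fitted effect of over 55% in size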
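HT-1080-NT; 750 cells/well; 5% FBS RPMI; 48 h compound, 37 degrees C; CellTiter-Glo luminescence; curve fitting and curve-class assignment.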
HT1080 IDH1KD tx = toxicity to HT-1080 IDH1 knockdown cells (counter line); HT-1080 IDH1 knockdown viability, ATP luminescence, 48 h; Potency, µM (doses to about 46.1 µM), actives largely listed as cytotoxic; actives 2% (n = 360,000); AID 686971
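After a 2 h attachment period, IDH1KD HT-1080 cells took pin-transferred compound for 48 h at 37 °C; ATP-based luminescence after 10 min room-temperature reagent incubation reported viability.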
ATXN2 expr inh = ATXN2 expression inhibition. HEK-293 ATXN2-luciferase reporter, luminescence, 24 h. Potency, µM (series often up to 57 µM), hits mostly inhibitors. actives 0.72% (n = 360,000); note: nearly all actives have a fitted effect of over 55% in size
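qHTS (up to 57 uM final) was run with 24 h compound exposure of reporter cells at 37 °C. Each well was multiplexed: SteadyGlo luminescence measured ATXN2-luciferase expression after a fluorogenic Gly-Phe-AFC viability readout (25 uM final).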
KB-V1 cytotox = KB-V1 MDR subline cytotoxicity | KB-V1 MDR cells viability, CellTiter-Glo, 72 h | Potency, µM (series often up to 46.1 µM), hits mostly cytotoxic | actives 3.4% (n = 400,000); note: nearly all actives have a fitted effect of over 60% in size
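Drug-selected KB-V1 cells, grown in DMEM lacking phenol red with 10% FBS, receive compound titrations; after three days at 37 degrees C, surviving cell ATP is quantified by CellTiter-Glo luminescence and responses normalized and curve-fitted.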
KB-3-1 tox = kills parental KB-3-1 adenocarcinoma cells. KB-3-1 viability, CellTiter-Glo ATP luminescence, 72 h. Potency, µM (top dose mostly 46.1 µM), actives largely listed as cytotoxic. actives 1.4% (n = 400,000); note: nearly all actives have a fitted effect of over 60% in size
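Luminescent ATP read-out (CellTiter-Glo) measures survival of drug-naive KB-3-1 cells after 72 h compound exposure at 37 °C. Titration series was screened from lowest to highest concentration, with DMSO vehicle plates as background controls.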
A number is an active result; . = inactive; ? = inconclusive; / = not tested or not shown; ! = not confirmed by another sample; [ ] = dose if it differs, or a comment. Calls come from the whole dose curve; as a rule, active = well fitted curve in the direction sought with a large enough effect; inconclusive = small, poorly fitted or top-dose-only effect, or another doubt; inactive = no such curve, though single readings can be large; an effect the other way counts as inactive or inconclusive.

SMILES	ATXN viability	HT1080-NT tox	HT1080 IDH1KD tx	ATXN2 expr inh	KB-V1 cytotox	KB-3-1 tox
COCCNC(=O)CSCc1nc(-c2ccc(SC)cc2)oc1C	.	.	.	.	9.2µM	?
COc1cc(OC)c2ccc(=O)oc2c1C(CCN1CCCC(C)C1)c1ccc2c(c1)OCO2 (centres undefined)	28µM	.	.	.	.	.
COc1cc(NC(=O)C(CC(C)C)NS(=O)(=O)c2ccc3c(c2)CCCC(=O)N3)cc(OC)c1 (centres undefined)	.	/	/	.	?	.
CCCCOc1ncnc2c1[nH]c1ccc(OCC)cc12	.	?	.	.	?	.
Cc1ccn2c(Nc3ccc(F)cc3)c(-c3ccccn3)nc2c1	?	/	/	.	?	.
O=C(NCc1nnc(SCc2ccc(C(F)(F)F)cc2)n1-c1ccccc1)C12CC3CC(CC(C3)C1)C2	?	.	.	.	16µM	?
CCCS(=O)(=O)NC(=O)C1(C)CCN(C(=O)c2ccco2)C1 (centres undefined)	.	?	.	.	.	.
COC(=O)c1ccc(NC(=O)C(=O)N2CCN(C(=S)Nc3ccc(OC)cc3)CC2)cc1	.	.	.	.	21µM	.
O=C(NC(c1ccc(-c2ccccc2)cc1)c1cnccn1)C1CCN(CCOc2ccc(F)cc2)CC1 (centres undefined)	?	?	16.4µM	?	.	?
Cc1cc(F)ccc1NC(=O)CN1C(=O)CCc2cc(S(=O)(=O)N3CCOCC3)ccc21	.	/	/	.	.	.
CCOc1ccccc1C1CC(=O)Nc2cc3c(cc21)OCO3 (centres undefined)	/	.	.	/	.	.
COc1ccccc1NS(=O)(=O)c1ccc2oc(SCc3ccc(C#N)cc3)nc2c1	.	.	.	.	9.2µM	.
CC(=O)N1CCN(C(=O)c2ccc(Cl)c(S(=O)(=O)N3CCc4ccccc43)c2)CC1	.	.	.	.	.	.
COc1cccc(CN2CCC(n3cc(C(=O)NC4CCCC4)nn3)CC2)c1O	.	/	/	/	/	/
CCOc1ccc(OCC(=O)c2c(O)c3ccccc3oc2=O)cc1	.	.	.[9.24 µM]	.	?	.
CC1CCc2nc3ncn(Cc4ccccc4C#N)c(=O)c3cc2C1 (centres undefined)	.	/	/	.	.	.
Cn1cnc([N+](=O)[O-])c1Sc1nc2ccccc2[nH]1	?	?	18µM	?	.	.
CCN1C(=O)C(CC(=O)Nc2ccc(OC)cc2)N(CCc2ccccc2)C1=S (centres undefined)	.	?	?	.	21µM	?
CCn1c(Cc2cccc3ccccc23)nnc1SCC(=O)Nc1nccs1	.	.	.[9.24 µM]	.	18µM	.
Cc1[nH]c2ccc(-c3nnc(SCC(=O)c4ccccc4F)o3)cc2c1C	.	.	.	.	21µM	.
COc1ccc(/C=C/C(=O)c2c(C)cc(C)[nH]c2=O)c2ccccc12	?	?	11.6µM	?	.	?
Oc1ccc(Br)cc1-c1cc(-c2ccccc2)n[nH]1	.	29µM	21µM	.	.	.
CCn1c2ccccc2c2cc(NC(=O)COc3ccc(C)c(C)c3)ccc21	?	/	/	.	.	.
CCCCCn1c(=NC(=O)c2ccco2)c(C(=O)OCC)cc2c(=O)n3ccccc3nc21	.	.	.	.	5.2µM!	.
CC(C)(C)OC(=O)N1CCC(c2c(C(=O)NCC3CCN(C4CCCC4)C3)cnn2-c2cccc(Cl)c2)CC1 (centres undefined)	?	?	18.4µM	?	.	.
N#CC1C(=O)c2ccccc2C1c1ccccc1 (centres undefined)	?	?	12µM	?	.	.
Cc1cc(C)c(C)c(S(=O)(=O)N2CCN(c3ccccn3)CC2)c1C	.	.	.	.	?	.
